Shiga inhibitor = blocks Shiga toxin action in Vero cells; Vero cells, Shiga toxin protein synthesis inhibition reporter; inhibition, % at 38.7 µM; actives 9.2% (n = 290,000); AID 2315; in the data active = inhibition mostly above about 28%, no sharp cut-off; inactive = mostly below about 43%
AmpC inh detg = inhibitors of E. coli AmpC beta-lactamase with detergent. P00811. AmpC hydrolysis of nitrocefin, absorbance 480 nm, 0.01% Triton. Potency, µM (top dose mostly 114 µM), most hits filed as inhibitors. actives 0.041% (n = 370,000). AID 485294; also: nearly all actives have a fitted effect of over 25% in size
Target sequence (P00811 whole entry, looked up): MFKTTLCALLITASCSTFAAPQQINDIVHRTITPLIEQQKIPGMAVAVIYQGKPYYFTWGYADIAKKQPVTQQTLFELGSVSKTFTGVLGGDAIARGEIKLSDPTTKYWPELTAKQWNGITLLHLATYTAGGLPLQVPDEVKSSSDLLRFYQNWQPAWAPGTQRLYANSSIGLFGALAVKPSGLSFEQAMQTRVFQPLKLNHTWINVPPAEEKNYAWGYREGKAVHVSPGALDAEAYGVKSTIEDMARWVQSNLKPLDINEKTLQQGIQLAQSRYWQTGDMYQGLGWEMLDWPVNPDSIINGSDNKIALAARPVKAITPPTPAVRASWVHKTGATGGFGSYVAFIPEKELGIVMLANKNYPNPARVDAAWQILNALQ
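AmpC (5.3 nM in the dispensed reagent) in 20 mM phosphate pH 7.0 with 0.01% (detergent screen) or 0.0001% Triton X-100 was preincubated with compounds for 15 min at room temperature. Nitrocefin was then added from an 800 uM solution, and hydrolysis was followed at 480 nm.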
Cycloheximide cs = counter-screen hit for Shiga toxin inhibitors, cycloheximide; actives 12% (n = 300,000); max response, %; cell reporter, cycloheximide protein synthesis inhibition counterscreen; AID 2314; in the data active = max response mostly above about 13%, no sharp cut-off; inactive = mostly below about 14%; also: read at 38.3 µM for the half of the compounds with a filed dose
AmpC inh no detg = blocks E. coli AmpC beta-lactamase in detergent-free assay; P00811; AmpC nitrocefin hydrolysis, absorbance 480 nm, 0.0001% Triton; actives 0.52% (n = 330,000); Potency, µM (series often up to 57.1 µM), most hits filed as inhibitors; AID 485341; also: nearly all actives have a fitted effect of over 20% in size
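20 mM phosphate pH 7.0 + 0.01% (detergent screen) or 0.0001% Triton X-100; 5.3 nM AmpC reagent; cpd preinc 15 min RT; nitrocefin (800 uM stock) to start; A480 q20 s × 4 min; Activity was normalised to no-enzyme and no-compound control wells.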
SARS PLP yeast = SARS-CoV PLP inhibition in yeast; Potency, µM (doses to about 32.9 µM), most hits filed as activators; actives 0.19% (n = 330,000); S. cerevisiae expressing SARS-CoV PLpro, growth rescue; calls by dose curve; also: nearly all actives have a fitted effect of over 55% in size
AMA1 RON2 block = disrupts binding of P. falciparum AMA1 to RON2 | AlphaScreen AMA1-biotinylated RON2 peptide binding | Potency, µM (doses to about 58.2 µM), most hits filed as inhibitors | actives 0.2% (n = 360,000); also: nearly all actives have a fitted effect of over 45% in size
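AMA1 (3D7) with his tag at 25 nM final met compounds first, then biotinylated RON2 peptide at 25 nM; detection used donor plus acceptor beads, 10 µg/mL apiece, read by AlphaScreen after 30 min at room temperature.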
Each line names hits and unclear results; the compound was inactive in the other large screens. This excerpt belongs to a sample that is enriched for hits. Unless noted, calls follow the shape of the dose curve; as a rule, active = well fitted curve in the direction sought with a large enough effect; inconclusive = small, poorly fitted or top-dose-only effect, or another doubt; inactive = no such curve, though single readings can be large; an effect the other way counts as inactive or inconclusive.

CC(C)OC(=O)c1cccc(NC(=O)c2ccccc2)c1	Shiga inhibitor 69, AmpC inh detg inconclusive, Cycloheximide cs 26
CCOc1ccc2oc(C(=O)O)c(C)c2c1	Cycloheximide cs 26
Cc1cccc(C)c1OCc1cc(C(=O)N(C)Cc2nc3ccccc3[nH]2)no1	none
C(=N\N1CCN(Cc2ccccc2)CC1)/c1ccccc1	Shiga inhibitor 68.6, Cycloheximide cs 38.6
C=CCNC(=S)/N=c1/ccccn1C	none
O=S(=O)(Nc1ccc(N2CCCCC2)cc1)c1ccccc1F	Cycloheximide cs 16, AMA1 RON2 block inconclusive
CCNC(=O)N1CCCC(C(=O)c2ccc3cc(OC)ccc3c2)C1 (centres undefined)	Cycloheximide cs 20
Clc1c(CSc2nc3ccccc3o2)nc2ccccn12	AmpC inh detg inconclusive, Cycloheximide cs 33
Cc1nc(N=Nc2ccc(O)cc2)n[nH]1	Shiga inhibitor 53.3, Cycloheximide cs 20.4
Cc1ccc(N(CC(=O)NCc2ccccc2)C(=O)CCC(=O)Nc2nccs2)cc1	none
COc1ccc(NC(=O)COC(=O)CC2CCCCC2)cc1	none (no result: Shiga inhibitor, Cycloheximide cs)
CCOC(=O)c1c(O)c2c(n(Cc3ccco3)c1=O)CCCC2	none
Cc1nc2cc(C(=O)OCC(=O)N(CC(C)C)C3CCS(=O)(=O)C3)ccc2n1-c1ccccc1 (centres undefined)	none
O=C(NC(=S)N1CCN(c2ccccn2)CC1)c1ccco1	Cycloheximide cs 18
COc1ccc(NC(=O)NCCC2=CCCCC2)cc1	Shiga inhibitor 71, Cycloheximide cs 28
Cc1cc(/C=C(\C#N)C(N)=O)c(C)n1-c1ccc(N2CCOCC2)c([N+](=O)[O-])c1	none
O=Cc1cc(N=Nc2cccc(C(=O)O)c2)ccc1O	Shiga inhibitor 76, AmpC inh detg inconclusive, Cycloheximide cs 39
O=C(Nc1ccc2c(c1)OCO2)c1c[nH]c(=O)n(-c2ccc(F)cc2)c1=O	Cycloheximide cs 16
O=C(NNC(=O)C1CC=CCC1)c1ccccc1Br (centres undefined)	Cycloheximide cs active
O=C(Nc1cccc2ccccc12)c1ccc(Br)o1	none
CCOC(=O)CNC(=O)CSc1cc(C)nc2ccc(OC)cc12	Shiga inhibitor 72.5, Cycloheximide cs 28.7
CCOc1ccc(/C=C/C(=O)NCc2ccccc2)cc1	Cycloheximide cs 20
Brc1ccc(-c2ccc(/C=N/Nc3nc4ccccc4[nH]3)o2)cc1	Shiga inhibitor 78, Cycloheximide cs 49
O=C(NCc1ccc(Cl)cc1)c1cccc(NC(=O)c2ccccc2)c1	none
CCOC(=O)CSc1ccc(-c2nc3cc(C)c(C)cc3[nH]2)cn1	Shiga inhibitor 61, Cycloheximide cs 55
O=[N+]([O-])c1ccc2nc(CCCc3nc4ccc([N+](=O)[O-])cc4[nH]3)[nH]c2c1	Shiga inhibitor 53
Cc1cccc(C(=O)OCC(=O)c2ccc3c(c2)OCO3)c1O	Shiga inhibitor 78, Cycloheximide cs 71
CCCc1cc(C(=O)Nc2cc(C)ccc2O)no1	Shiga inhibitor 49, Cycloheximide cs 18
COc1ccc(C2=NN(c3nc(C)cc(C)n3)C(=O)C2)cc1	none
Cc1nn(-c2ccccn2)c(C)c1Oc1ccccc1O	none
O=C(N/N=C/c1ccc(-c2ccc([N+](=O)[O-])cc2)o1)[C@H]1C[C@@H]1c1ccccc1	none
CCOc1ccc(/C=C/C(=O)NC2CCCCC2)cc1	Cycloheximide cs 18 (no result: Shiga inhibitor)
Cc1ccc(Cn2cccc2/C=N/NC(=S)Nc2ccc(C)cc2)cc1	none
Cc1ccc(CNC(=O)CSc2ncccn2)cc1	Shiga inhibitor 43, Cycloheximide cs 24
CC1CN(c2ccc([N+](=O)[O-])cc2F)CCN1C(=O)c1ccco1 (centres undefined)	none
Cc1cc(NS(=O)(=O)c2ccc(NC(=O)COc3ccccc3Cl)cc2)no1	none
O=C(NCc1cccc(C(F)(F)F)c1)c1ccc2c(c1)OCO2	Cycloheximide cs 10
C=CCNC(=S)NC(CC(=O)OC)c1ccc2c(c1)OCO2 (centres undefined)	none
Cc1ccc(-c2nc(CN3C(=O)CN=C(c4ccccc4)c4ccccc43)c(C)o2)cc1	none (no result: Shiga inhibitor, Cycloheximide cs, AmpC inh no detg, SARS PLP yeast, AMA1 RON2 block)
COc1cc2c(cc1NC(=O)COc1ccccc1OC)oc1ccccc12	none
COc1ccc(Cc2nc3ccc(C(=O)N4CCN(C)C(C)C4)cc3o2)cc1OC (centres undefined)	Cycloheximide cs 11
O=C1CNC(=O)N1	none
Cc1nn(-c2ccccc2)c2sc(C(=O)N3CCOCC3)cc12	Shiga inhibitor 44, AmpC inh detg inconclusive, Cycloheximide cs 43
O=C(CSc1nnc(-c2cccc(Cl)c2)o1)Nc1ccc2c(c1)OCCO2	Shiga inhibitor 36, AmpC inh detg inconclusive
O=C(Cc1c(O)c2ccccc2[nH]c1=O)NCc1cccc(F)c1	none
Cc1[nH]c2ccccc2c1C(C#N)(C#N)C1C(=O)c2ccccc2C1=O	AmpC inh no detg 14.1µM
Cc1ccc(NC(=O)CCc2c(C)nn(-c3ccc(N4CCOCC4)nn3)c2C)cc1F	Shiga inhibitor 69, Cycloheximide cs 41
Cc1cccc(/C=N/NC(=O)c2ccc(NC(=O)c3ccc(F)cc3)cc2)n1	AmpC inh no detg 17.8µM
CC1=NN(C(N)=S)C(=O)C1N=Nc1ccc([N+](=O)[O-])cc1 (centres undefined)	Shiga inhibitor 38.7, Cycloheximide cs 53.4
CCCN1CCN(C(=O)c2cc(COc3ccc(F)cc3F)on2)CC1	none
Cc1ccccc1Nc1ccc(S(=O)(=O)N2CCOCC2)cc1[N+](=O)[O-]	none
O=[N+]([O-])c1ccc(/C=C/c2nc3ccc([N+](=O)[O-])cc3[nH]2)cc1	Shiga inhibitor 91, Cycloheximide cs 33
COCCNP(=O)(c1ccccc1)c1nc2ccccc2s1 (centres undefined)	none (no result: AMA1 RON2 block)
COc1cc(C=O)ccc1OCc1cccc(Br)c1	Shiga inhibitor 70.4, Cycloheximide cs 46.7
CC(C)(C)c1ccc(N=C2SCC(=O)N2Cc2cccs2)cc1	Shiga inhibitor 50, Cycloheximide cs 47
CCOc1ccc(S(=O)(=O)N(C)c2ccc(OCC(=O)NCC3CCCCC3)cc2)cc1	none (no result: Shiga inhibitor, AmpC inh detg, Cycloheximide cs)
COc1cccc(C(C)(O)c2nc(-c3cccs3)cs2)c1 (centres undefined)	none (no result: Shiga inhibitor, AmpC inh detg, Cycloheximide cs, AmpC inh no detg, SARS PLP yeast)
CCCCCCc1cc2cc(-c3nnc(-c4ccccc4OC)o3)c(=O)oc2cc1O	none
CC1(C)CC(=O)C2=C(C1)Nc1ccccc1S2	none
CCOc1ccccc1N1CCN(C2=C(NS(=O)(=O)c3cccs3)C(=O)c3ccccc3C2=O)CC1	AmpC inh detg inconclusive, AMA1 RON2 block 10µM
